Among the test systems are SK-MEL-2 melanoma; EKVX NSCLC; SN12C renal; UO-31 renal; TK-10 renal; ACHN renal; CAKI-1 renal; A498 renal; CCRF-CEM leukemia; MOLT-4 leukemia.
Test in all cases: NCI-60 one-dose screen, 48 h (100 = growth as untreated, 0 = no growth, -100 = all killed)
Conditions in all cases: 10 µM unless noted

About 83,000 compounds went through this panel and 20% of them were active in at least one assay; those are over-represented in the sample as a whole.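 Growth was measured after 48 h exposure to one concentration of compound in 96-well plates. Values under 10 count as active.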 Unmarked numbers belong to inactive results. The source made the active and inactive calls.

On to `C#CC#CC#CC#CC#CC#CC#CC#CCC1OCC(COC(=O)O[C@@H](C(=O)O[C@H]2C[C@@]3(O)[C@@H](OC(=O)c4ccccc4)[C@@H]4[C@]5(OC(C)=O)CO[C@@H]5C[C@H](O)[C@@]4(C)C(=O)[C@H](OC(C)=O)C(=C2C)C3(C)C)[C@@H](NC(=O)c2ccccc2)c2ccccc2)O1` (stereo not given in full), for which the growth is 30.9% with SK-MEL-2 melanoma; 45.5% with EKVX NSCLC; 21.4% in the test on SN12C renal; 81.7% in the test with UO-31 renal; 48% with TK-10 renal; 45.4% in the test with ACHN renal. Further, the growth is 49.6% in the test on CAKI-1 renal, -8.03% (active) in the test with A498 renal, 12.1% in the test with CCRF-CEM leukemia and 20.7% with MOLT-4 leukemia.
As for `O=C1/C(=C/c2ccccc2[N+](=O)[O-])COc2ccc(O)cc21`, the growth in the test on SK-MEL-2 melanoma was 57.1%; in the test with EKVX NSCLC, 54.7%; in the test on SN12C renal, -17.2% (active); in the test on UO-31 renal, -68.7% (active); in the test with TK-10 renal, 27.4%; with ACHN renal, -13.5% (active). Also, the growth with CAKI-1 renal was -15.3% (active); in the test with A498 renal it was 85.8%; with CCRF-CEM leukemia, 0.864% (active); in the test on MOLT-4 leukemia, 4.74% (active).
For `Cc1cccc(N2CCN(C(=S)c3ccc4c(c3)OCO4)CC2)c1`, the growth in the test with SK-MEL-2 melanoma was 9.2% (active); with EKVX NSCLC it was 47.1%; with SN12C renal, 40%; in the test with UO-31 renal, 25.6%; with TK-10 renal, 36.5%; in the test on ACHN renal, 43.1%. Besides, the growth was 15.1% with CAKI-1 renal, 11.7% in the test on A498 renal, 16.5% in the test on CCRF-CEM leukemia and 22% in the test on MOLT-4 leukemia.
Regarding `Cn1cccc1/C=C1\C(=O)Nc2ccccc21`, the growth with SK-MEL-2 melanoma is 114%; in the test on EKVX NSCLC, 34.4%; with SN12C renal, 94%; in the test on UO-31 renal, 62.9%; in the test with TK-10 renal, 72.2%; in the test with ACHN renal, 98.2%. Further, the growth is 86% with CAKI-1 renal, 125% in the test on A498 renal, 104% with CCRF-CEM leukemia and 97.7% in the test on MOLT-4 leukemia.
Regarding `CCN(CC)c1ccc(/C=N\NC(=O)c2cccc(Nc3ccnc(C(F)(F)F)c3)c2)c(O)c1`, the growth is 87.5% with SK-MEL-2 melanoma; 26.6% with EKVX NSCLC; 18.2% with SN12C renal; 7.3% (active) in the test on UO-31 renal; 42.8% in the test with TK-10 renal; 12.1% in the test with ACHN renal. The growth in the test on CAKI-1 renal is 55.6%; in the test on A498 renal it was 53%; in the test on CCRF-CEM leukemia, 15.7%; in the test on MOLT-4 leukemia, 77.5%.
As for `S=c1[nH]c2cc(Cl)ccc2o1`, the growth in the test with SK-MEL-2 melanoma is 98.6%; in the test on EKVX NSCLC it was 99.3%; in the test on SN12C renal it was 100%; in the test on UO-31 renal, 87.9%; with TK-10 renal, 94.6%; with ACHN renal it was 98.7%. Moreover, the growth in the test with CAKI-1 renal is 97.8%; in the test with A498 renal, 91.8%; in the test with CCRF-CEM leukemia, -43.2% (active); in the test with MOLT-4 leukemia, 63.1%.
For `CCCCCCNc1nc(NCCCCCC)c2[nH]c(NCCCCCC)nc2n1`, the growth is 30.2% in the test on SK-MEL-2 melanoma; 44% in the test with EKVX NSCLC; 26.5% with SN12C renal; 80.9% with UO-31 renal; 116% in the test on TK-10 renal; 100% in the test on ACHN renal. The growth is 74.1% in the test with CAKI-1 renal, 40.3% in the test on A498 renal, -29.6% (active) in the test with CCRF-CEM leukemia and -12.5% (active) with MOLT-4 leukemia.
For the compound `N#CCC1=NC(c2cccs2)=Nc2ccccc2S1`, the growth was 96.9% with SK-MEL-2 melanoma; 105% in the test on EKVX NSCLC; 86.6% in the test with SN12C renal; 79.1% with UO-31 renal; 117% with TK-10 renal; 98.2% in the test on ACHN renal. The growth with CAKI-1 renal is 95.6%; in the test with A498 renal, 90.9%; in the test with CCRF-CEM leukemia, 90.8%; in the test on MOLT-4 leukemia, 92.5%.
Take `Cc1c2ccccc2nc2c1ccc1cccnc12`: the growth in the test with SK-MEL-2 melanoma is 95.5%; in the test with EKVX NSCLC, 62.7%; in the test on SN12C renal, 88.7%; with UO-31 renal, 83.9%; in the test with TK-10 renal, 96.1%; with ACHN renal, 97.3%. Moreover, the growth was 77% in the test with CAKI-1 renal, 80.2% in the test on A498 renal, 77.8% in the test with CCRF-CEM leukemia and 68.3% in the test with MOLT-4 leukemia.
Regarding `O=c1oc2c(cnc3ccccc32)cc1-c1cccs1`, the growth in the test on SK-MEL-2 melanoma is 108%; in the test with EKVX NSCLC it was 103%; in the test with SN12C renal, 98.4%; in the test with UO-31 renal, 88.3%; in the test on TK-10 renal it was 106%; in the test with ACHN renal, 102%. Moreover, the growth in the test on CAKI-1 renal is 88.9%; in the test on A498 renal, 107%; with CCRF-CEM leukemia, 103%; with MOLT-4 leukemia, 102%.
Consider `C/C(=C(\c1ccc(OCCN2CCCCCC2)cc1)c1ccc(OC(=O)Cc2ccccc2)cc1)c1ccc(Cl)cc1`, for which the growth in the test on SK-MEL-2 melanoma was 52.9%; with EKVX NSCLC it was 56.4%; with SN12C renal it was 28.9%; in the test with UO-31 renal it was 44.1%; in the test with TK-10 renal, 68.6%; in the test on ACHN renal, 62.3%. Besides, the growth in the test with CAKI-1 renal was 48.7%; in the test with A498 renal, 79%; with CCRF-CEM leukemia, 6.31% (active); in the test on MOLT-4 leukemia, -6.79% (active).
On to `COc1cc2nc(Nc3cccc(F)c3)nc(Nc3cc(C)[nH]n3)c2cc1OC`, for which the growth with SK-MEL-2 melanoma was -68.2% [20 µM] (active); in the test on EKVX NSCLC it was -67.4% [20 µM] (active); in the test with SN12C renal, -94.3% [20 µM] (active); in the test on UO-31 renal, -98.7% [20 µM] (active); with TK-10 renal, -71% [20 µM] (active); in the test with ACHN renal, -97.1% [20 µM] (active). Further, the growth in the test with CAKI-1 renal is -97.7% [20 µM] (active); in the test on A498 renal, -83% [20 µM] (active); in the test with CCRF-CEM leukemia, -19.7% [20 µM] (active); in the test on MOLT-4 leukemia it was -40.8% [20 µM] (active).
Turning to `Cc1c(N2CN3C[C@H](C)N4CN(c5c(C)n(C)n(-c6ccccc6)c5=O)CN5C[C@@H](C)N(C2)C3C54)c(=O)n(-c2ccccc2)n1C` (stereo not given in full), the growth in the test with SK-MEL-2 melanoma is 101%; in the test on EKVX NSCLC, 96.1%; in the test on SN12C renal it was 100%; with UO-31 renal it was 77.6%; in the test on TK-10 renal, 110%; with ACHN renal it was 103%. Moreover, the growth with CAKI-1 renal was 87.5%; with A498 renal, 117%; in the test with CCRF-CEM leukemia it was 102%; with MOLT-4 leukemia it was -17.9% (active).
As to `Cc1nc2ccccc2c(/C=C/c2ccc(C(F)(F)F)cc2)c1C(=O)/C=C/c1ccccc1`, the growth in the test with SK-MEL-2 melanoma was -43.6% (active); in the test on EKVX NSCLC it was 8.76% (active); in the test on SN12C renal, -25.9% (active); in the test with UO-31 renal it was -96.1% (active); in the test on TK-10 renal, 7.75% (active); in the test with ACHN renal, -54.6% (active). Also, the growth is 0.887% (active) in the test on CAKI-1 renal, -31.4% (active) in the test with A498 renal, 5.84% (active) with CCRF-CEM leukemia and 4.86% (active) in the test on MOLT-4 leukemia.
